# PubChem BioAssay
# The source made the active and inactive calls. Unless noted, the rule behind the calls is not given here.
# Columns and labels:
# [1] = anti-His antibody binders, primary screen, artefact control for SMM control protein annotation, biochemical, small-molecule microarray, 635 nm fluorescence (AID 1128); conditions: anti-His Alexa647 antibody binding, higher = more signal;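 note: score merges feature fluorescence with signal-to-noise for each printed compound spot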
# [2] = test system: Human papillomavirus type 1a E7 protein (residues 1-88); assay: HPV1a E7 small-molecule binders, primary screen, biochemical, small-molecule microarray, residues 1-88, 635 nm (AID 1129); conditions: small-molecule microarray binding, fluorescence 635 nm; higher = more signal
# [3] = target: Focal adhesion kinase 1 (Homo sapiens) (UniProt Q05397); assay: small-molecule microarray binders of FAK, primary screen, biochemical, 635/667 nm fluorescence, BSA, DTT (AID 1130); conditions: PTK2 binding, 635 nm fluorescence, higher = more signal;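 note: composite of spot emission at 667 nm and signal to noise over triplicate slides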
# [4] = test system: Fibrinogen (Alexa647-labelled); assay: fibrinogen binders on compound microarrays, profiling panel, artefact control for SMM control-protein annotation, biochemical, small-molecule microarray, 635/667 nm fluorescence (AID 1131); conditions: fibrinogen-A647 binding fluorescence, higher = more signal;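 note: z-score merges 667 nm fluorescence with per-spot signal-to-noise over triplicate slides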
# [5] = target: Follistatin (Homo sapiens) (UniProt P19883); assay: follistatin binders on small-molecule microarrays, primary screen, biochemical, small-molecule microarray, 635/667 nm fluorescence (AID 1132); conditions: FST binding, 635 nm fluorescence, higher = more signal
# [6] = target: Fibroblast growth factor 2 (Homo sapiens) (UniProt P09038); assay: FGF2 binders on small-molecule microarrays, primary screen, biochemical, small-molecule microarray, 635/667 nm fluorescence (AID 1133); conditions: small-molecule microarray binding, FGF2, fluorescence 635/667; higher = more signal
# [7] = mitochondrial membrane potential change in A549 cells, profiling panel, cell-based, JC-1 fluorescence, basal, 24 h, 100 nL (AID 1138); conditions: higher = more signal;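 note: A549 lung adenocarcinoma cells under basal conditions with no added stimulus; test concentration not given here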
# [8] = test system: Lefty1; assay: Lefty1 binders on small-molecule microarrays, primary screen, biochemical, small-molecule microarray, 635/667 nm fluorescence (AID 1139); conditions: small-molecule microarray binding, fluorescence 635/667; higher = more signal
# [9] = test system: wheat germ agglutinin (Triticum aestivum), Alexa647-labelled; assay: wheat germ agglutinin binders on compound microarrays, profiling panel, artefact control for SMM control-protein annotation, biochemical, small-molecule microarray, 635/667 nm fluorescence (AID 1140); conditions: WGA-A647 binding, 635 nm fluorescence, higher = more signal;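 note: score merges 667 nm feature emission with signal to noise over triplicate slides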
# [10] = target: Luciferin 4-monooxygenase (Photinus pyralis) (UniProt P08659); assay: firefly luciferase enzyme inhibitors, primary screen, biochemical, luminescence, purified enzyme, 2006 set (AID 1141); conditions: SteadyGlo luminescence, 30 min, higher = more signal, called active from +8 up or from −8 down;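 note: cell-free assay with purified firefly luciferase at 100 ng per well in PBS; test concentration not given here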
# [11] = test system: Wnt5a (protein binding on small-molecule microarray); assay: Wnt5a binders on small-molecule microarray, primary screen, biophysical, 635/667 nm fluorescence (AID 1142); conditions: 635 nm fluorescence, higher = more signal;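 note: fluorescence read at 667 nm with signal to noise per printed feature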
# [12] = cell viability in Huh7 cells, primary screen, cytotoxicity control for HCV replication inhibitor project, CellTiter-Glo luminescence, basal, 48 h (AID 1143); conditions: Huh7 HCV replicon, higher = more signal, called active from +8 up or from −8 down;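 note: Huh7 hepatoma cells carrying a hepatitis C replication reporter with no stimulus; test concentration not given here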
# [13] = P. aeruginosa biofilm formation inhibitors, primary screen, PAO1 strain, BacTiter-Glo luminescence, LB-PBS (AID 1144); conditions: 12 h, higher = more signal
# [14] = CREB reporter modulators without forskolin, primary screen, cell-based, PC12, CRE-LacZ reporter, unstimulated (AID 1145); conditions: no forskolin, luminescence, 4.5 h, higher = more signal, called active from +8 up or from −8 down
# [15] = CREB reporter modulators under forskolin, primary screen, cell-based, PC12, CRE-LacZ reporter, forskolin-stimulated (AID 1146); conditions: luminescence, 4.5 h, higher = more signal, called active from +8 up or from −8 down;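 note: PC12 cells with 6xCRE LacZ reporter stimulated by forskolin 10 µM; beta-galactosidase reporter signal reflecting CREB driven transcription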
# [16] = target: Streptavidin (Streptomyces avidinii) (UniProt P22629); assay: streptavidin binders on small-molecule microarray, primary screen, artefact control for SMM compound annotation, biophysical, 635/667 nm fluorescence (AID 1147); conditions: streptavidin binding, higher = more signal;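 note: signal reflects streptavidin binding to arrayed compounds as a control protein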
# [17] = small-molecule binders of probe aInhba, primary screen, biochemical, small-molecule microarray, 635/667 nm fluorescence (AID 1148); conditions: higher = more signal;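 note: score merges 667nm spot fluorescence with signal-to-noise for antibody binding to printed compounds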
# [18] = target: Torsin-1A (Homo sapiens) (UniProt O14656); assay: torsin A binders from cell lysate, primary screen, small-molecule microarray, wild-type, 635/667 nm (AID 1149); conditions: COS7 hTOR1A-WT lysate, 635 nm fluorescence, higher = more signal
# [19] = target: Torsin-1A (Homo sapiens) (UniProt O14656); assay: small-molecule binders of mutant TOR1A in lysate, primary screen, cell lysate, small-molecule microarray, COS7 lysate, 635/667 nm fluorescence (AID 1150); conditions: COS7 hTOR1A mutant lysate, 635 nm fluorescence, higher = more signal;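 note: score pools 667 nm emission and signal to noise measuring lysate protein binding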
# [20] = test system: Sonic hedgehog protein (Shh); assay: small-molecule binders of Shh protein, primary screen, biochemical, small-molecule microarray, 635/667 nm fluorescence (AID 1151); conditions: small-molecule microarray binding, 635 nm fluorescence; higher = more signal;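 note: Shh protein binding to compounds spotted on small-molecule microarray slides; score combines spot fluorescence intensity with signal-to-noise across triplicate slides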
# Sequence of Fibroblast growth factor 2 (Homo sapiens) (P09038 whole entry, looked up): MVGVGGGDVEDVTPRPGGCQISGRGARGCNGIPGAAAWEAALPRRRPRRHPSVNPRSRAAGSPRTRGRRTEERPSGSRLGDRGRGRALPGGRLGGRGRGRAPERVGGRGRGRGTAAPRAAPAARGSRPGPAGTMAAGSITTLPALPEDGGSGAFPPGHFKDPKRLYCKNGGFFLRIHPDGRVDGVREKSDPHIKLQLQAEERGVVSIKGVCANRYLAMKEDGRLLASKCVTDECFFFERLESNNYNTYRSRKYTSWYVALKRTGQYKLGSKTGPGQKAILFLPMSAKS
# Sequence of Luciferin 4-monooxygenase (Photinus pyralis) (P08659 whole entry, looked up): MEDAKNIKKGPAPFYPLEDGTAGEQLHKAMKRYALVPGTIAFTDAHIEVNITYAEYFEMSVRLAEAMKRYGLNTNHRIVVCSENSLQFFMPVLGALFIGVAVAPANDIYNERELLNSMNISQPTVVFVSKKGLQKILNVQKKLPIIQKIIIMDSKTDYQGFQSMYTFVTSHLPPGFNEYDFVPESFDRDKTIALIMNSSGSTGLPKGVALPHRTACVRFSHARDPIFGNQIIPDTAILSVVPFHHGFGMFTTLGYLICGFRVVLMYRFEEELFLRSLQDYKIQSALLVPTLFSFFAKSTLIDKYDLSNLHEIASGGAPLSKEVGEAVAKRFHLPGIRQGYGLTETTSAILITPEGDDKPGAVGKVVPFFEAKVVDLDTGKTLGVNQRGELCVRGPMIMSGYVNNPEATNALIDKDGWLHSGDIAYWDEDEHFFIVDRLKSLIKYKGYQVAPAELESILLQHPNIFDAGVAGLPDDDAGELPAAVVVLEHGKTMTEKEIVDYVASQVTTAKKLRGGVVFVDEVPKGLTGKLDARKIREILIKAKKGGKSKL
# Sequence of Torsin-1A (Homo sapiens) (O14656 whole entry, looked up): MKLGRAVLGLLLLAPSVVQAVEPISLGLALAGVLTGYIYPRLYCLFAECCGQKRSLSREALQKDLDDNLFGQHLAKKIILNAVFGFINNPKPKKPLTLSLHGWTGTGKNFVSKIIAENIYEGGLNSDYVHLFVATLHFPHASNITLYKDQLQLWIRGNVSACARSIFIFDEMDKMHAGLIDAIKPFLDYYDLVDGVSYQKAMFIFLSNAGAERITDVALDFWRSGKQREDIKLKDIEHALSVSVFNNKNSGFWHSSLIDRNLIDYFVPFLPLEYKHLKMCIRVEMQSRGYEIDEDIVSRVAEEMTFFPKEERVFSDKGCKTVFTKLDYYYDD
# Sequence of Follistatin (Homo sapiens) (P19883 whole entry, looked up): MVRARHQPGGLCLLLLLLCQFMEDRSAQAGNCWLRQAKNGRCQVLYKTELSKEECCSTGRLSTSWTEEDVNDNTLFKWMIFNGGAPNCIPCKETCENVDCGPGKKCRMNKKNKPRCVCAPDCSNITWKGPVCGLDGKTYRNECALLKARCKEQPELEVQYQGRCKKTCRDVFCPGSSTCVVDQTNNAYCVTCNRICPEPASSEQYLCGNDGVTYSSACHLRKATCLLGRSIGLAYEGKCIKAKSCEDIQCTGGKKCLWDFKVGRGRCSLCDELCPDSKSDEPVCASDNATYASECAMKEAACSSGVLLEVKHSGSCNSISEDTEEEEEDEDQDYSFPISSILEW
# Sequence of Streptavidin (Streptomyces avidinii) (P22629 whole entry, looked up): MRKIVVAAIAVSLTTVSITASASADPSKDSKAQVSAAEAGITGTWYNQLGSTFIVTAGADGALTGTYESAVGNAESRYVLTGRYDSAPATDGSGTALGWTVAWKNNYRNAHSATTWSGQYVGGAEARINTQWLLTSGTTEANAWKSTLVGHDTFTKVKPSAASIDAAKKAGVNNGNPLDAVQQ
# Sequence of Focal adhesion kinase 1 (Homo sapiens) (Q05397 whole entry, looked up): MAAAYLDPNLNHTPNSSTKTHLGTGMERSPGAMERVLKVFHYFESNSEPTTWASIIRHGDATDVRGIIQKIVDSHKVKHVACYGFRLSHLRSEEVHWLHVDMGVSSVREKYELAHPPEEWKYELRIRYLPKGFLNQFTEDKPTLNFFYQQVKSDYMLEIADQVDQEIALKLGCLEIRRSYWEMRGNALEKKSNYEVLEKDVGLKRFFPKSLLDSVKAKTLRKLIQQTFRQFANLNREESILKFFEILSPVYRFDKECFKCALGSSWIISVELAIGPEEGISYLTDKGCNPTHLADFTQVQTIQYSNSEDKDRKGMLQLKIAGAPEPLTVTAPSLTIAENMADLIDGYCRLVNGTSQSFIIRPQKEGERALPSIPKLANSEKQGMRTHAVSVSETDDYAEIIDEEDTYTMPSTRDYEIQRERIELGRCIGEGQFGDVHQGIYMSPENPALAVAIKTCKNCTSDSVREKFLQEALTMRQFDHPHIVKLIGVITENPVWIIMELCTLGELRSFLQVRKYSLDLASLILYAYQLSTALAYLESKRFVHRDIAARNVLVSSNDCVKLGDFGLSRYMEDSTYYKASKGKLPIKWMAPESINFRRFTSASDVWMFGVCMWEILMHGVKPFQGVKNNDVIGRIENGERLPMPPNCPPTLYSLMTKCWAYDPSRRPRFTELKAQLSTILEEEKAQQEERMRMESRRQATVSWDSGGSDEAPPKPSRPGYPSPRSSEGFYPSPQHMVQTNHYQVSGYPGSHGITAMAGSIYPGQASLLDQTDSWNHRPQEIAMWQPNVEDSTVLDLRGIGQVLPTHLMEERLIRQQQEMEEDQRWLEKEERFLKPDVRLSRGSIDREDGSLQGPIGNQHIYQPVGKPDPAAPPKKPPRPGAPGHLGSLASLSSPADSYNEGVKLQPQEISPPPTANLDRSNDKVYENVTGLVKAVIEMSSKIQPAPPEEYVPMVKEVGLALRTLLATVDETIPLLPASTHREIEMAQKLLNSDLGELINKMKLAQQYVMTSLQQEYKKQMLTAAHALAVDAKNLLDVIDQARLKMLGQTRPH
SMILES,composite z-score [1],composite z-score [2],composite z-score [3],composite z-score [4],composite z-score [5],composite z-score [6],z-score [7],composite z-score [8],composite z-score [9],z-score [10],composite z-score [11],z-score [12],z-score [13],z-score [14],z-score [15],composite z-score [16],composite z-score [17],composite z-score [18],composite z-score [19],composite z-score [20]
CN1C(=O)C2C=CC(C(O)c3ccc(N(C)C)cc3)N(Nc3ccc([N+](=O)[O-])cc3[N+](=O)[O-])C2C1=O (stereo not given),1.54,1.23,0.171,1.01,1.26,-0.0151,0.469,-0.375,1.24,-1.2 (inactive),0.0988,0.891 (inactive),-0.202 (inactive),1.03 (inactive),0.0229 (inactive),1.51,0.529,0.977,1.56,0.262
O=C(NCc1ccccc1)[C@@]1(Cc2ccccc2)COC(c2ccc(OCCCO)cc2)=N1,2.46,1.17,0.773,0.838,0.0985,-0.238,-1.56,-0.554,0.449,-0.603 (inactive),0.369,-4.7 (inactive),-0.607 (inactive),-0.0157 (inactive),-1.27 (inactive),0.191,-0.0087,-0.0265,0.737,-0.587
COC(=O)[C@H]1[C@@H]2COc3ccccc3[C@H]2N[C@H]1C(=O)OC,-0.0432,0.0902,0.404,0.428,0.214,0.446,0.603,0.171,0.274,-1.37 (inactive),-0.0215,0.508 (inactive),-0.411 (inactive),2.13 (inactive),-0.827 (inactive),-0.142,-0.118,0.425,0.775,0.264
C=C(CCCC)/C(=C/C[C@H](OC(=O)c1ccncc1)c1cccc(OCCO)c1)c1cc(C(=O)OC)ccc1OC,1.06,0.492,-0.0622,0.723,0.852,1.59,0.397,1.17,0.311,0.34 (inactive),0.84,-5.25 (inactive),-0.536 (inactive),6.81 (inactive),-0.802 (inactive),0.396,-0.0695,0.349,0.458,1.61
C=CCC(OC(C)=O)[C@@H]1[C@@H](N(Cc2ccc(-c3ccccc3)cc2)C(=O)c2ccc(-c3ccccc3)cc2)c2cc(OCCCO)ccc2N1C(=O)Cc1ccc(OC)cc1 (stereo not given in full),-0.347,0.328,0.602,0.466,0.856,0.0338,0.764,0.0287,0.192,-0.115 (inactive),0.0459,-0.178 (inactive),0.318 (inactive),-0.0247 (inactive),0.522 (inactive),0.573,-0.0774,-0.096,-0.37,0.346
